Assay results as given in PubChem BioAssay AID624330 (Southern Research Specialized Biocontainment Screening …, 2012).
Several values for one entry are separate records, joined by “and”; a condition that tells them apart may be missing. Equal entries are not always repeated. In all, about 340,000 compounds went through this assay and about 2,100 (0.62%) were called active.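 The calls were made as follows: active = first-screen hits whose inhibition reached a set limit at any dose in the follow-up dose series; inconclusive = inhibition above the set first-screen limit but never retested; inactive = the rest.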 These entries were drawn from the full list. Entries with a potency or affinity are not part of this list.

These compounds were tested against Rac GTPase-activating protein 1 (Homo sapiens) (UniProt Q9H0H5) (assay: blockers of MgcRacGAP-driven Rac1 GTP hydrolysis – biochemical, ADP Hunter fluorescence, primary and confirmatory, confirmation (AID 624330;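 also: fluorescence reports GDP produced by GAP-driven GTP hydrolysis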)). Conditions: MgcRacGAP-stimulated Rac1 GTP hydrolysis, at 30 µM, hits give high values, GST-tagged Rac1 F28L mutant substrate.
Chain of Rac GTPase-activating protein 1 (Homo sapiens) (Q9H0H5 whole entry, looked up): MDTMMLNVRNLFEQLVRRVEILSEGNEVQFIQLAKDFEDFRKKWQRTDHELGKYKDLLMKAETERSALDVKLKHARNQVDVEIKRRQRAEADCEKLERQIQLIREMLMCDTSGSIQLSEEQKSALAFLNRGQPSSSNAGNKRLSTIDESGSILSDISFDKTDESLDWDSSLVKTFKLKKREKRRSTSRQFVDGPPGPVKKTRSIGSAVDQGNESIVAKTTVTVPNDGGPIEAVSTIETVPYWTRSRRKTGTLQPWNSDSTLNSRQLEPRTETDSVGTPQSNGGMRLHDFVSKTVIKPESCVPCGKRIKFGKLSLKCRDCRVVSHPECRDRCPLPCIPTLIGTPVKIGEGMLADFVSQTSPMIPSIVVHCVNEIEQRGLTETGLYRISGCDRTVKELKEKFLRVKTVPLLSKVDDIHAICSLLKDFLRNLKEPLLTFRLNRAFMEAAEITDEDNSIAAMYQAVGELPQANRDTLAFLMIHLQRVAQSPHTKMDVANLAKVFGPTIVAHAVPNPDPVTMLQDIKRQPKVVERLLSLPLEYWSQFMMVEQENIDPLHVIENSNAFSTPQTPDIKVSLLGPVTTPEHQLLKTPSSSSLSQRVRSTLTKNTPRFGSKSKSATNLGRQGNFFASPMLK

inhibition, inactive:
Cc1nc(NCC(c2ccccc2)N(C)C)c2c(C)c(C)sc2n1 (centres undefined) 7.93%
C=CCNC(=O)CN1CCN(Cc2ccc3c(c2)OCO3)CC1 6.33%
O=C(NNc1ccccc1[N+](=O)[O-])NC1CCCCC1 2.65%
Cc1ccc(NC(=O)CCn2c(=O)c3cccn3c3ccccc32)cc1C 7.75%
CN(CC(=O)Nc1ccccc1N1CCCC1)S(=O)(=O)c1ccc(F)cc1 3.64%
CCOC(=O)NNC(=O)c1[nH]c2ccc(Br)cc2c1-c1ccccc1 9.63%
O=C(O)c1cccc(Nc2nc(C(F)(F)F)nc3ccccc23)c1 2.84%
OCCN(CCO)c1cc2c3ccccc3ccc2c2ccccc12 16%
OCCN(CCO)c1ccc(C(c2ccccc2Cl)c2ccc(N(CCO)CCO)cc2Cl)c(Cl)c1 4.93%
CC(Oc1cc2oc(=O)c3c(c2cc1Cl)CCCC3)C(=O)NCCN1CCOCC1 (centres undefined) 11.2%
CCC(C)c1ccc(NC(=S)NCCn2cc(Cl)cn2)cc1 (centres undefined) 10.6%
CC(NCc1ccc(S(N)(=O)=O)cc1)C(=O)N1CCc2ccccc21 (centres undefined) 16.2%
CC1Cc2ccccc2N1C(=S)Nc1ccc(S(N)(=O)=O)cc1 (centres undefined) 10.7%
CCOC(=O)N1CCN(c2c(N3CCN(c4ccc(F)cc4)CC3)c(=O)c2=O)CC1 6.14%
O=C(CCCn1c(=S)[nH]c2cc3c(cc2c1=O)OCO3)NCCc1ccccc1Cl 9.48%
Clc1ccc(Nc2nc(-c3ccncc3)cs2)cc1 9.41%
Cc1ccc(Nc2nc(-c3ccncc3)cs2)cc1 8.27%
Nc1ccc(C(=O)Nc2ccc(Nc3ccncc3)cc2)cc1 5.48%
Nc1ccc(Nc2ccncc2[N+](=O)[O-])cc1 8.85%
CSc1cc(/C=N/O)c(SC)s1 3.21%
CCCn1c2ccccc2c2cnn(CC(=O)N3CCN(C4CCCCC4)CC3)c(=O)c21 10.4%
O=C(O)c1cc([N+](=O)[O-])cc([N+](=O)[O-])c1N1CCN(c2cccc(C(F)(F)F)c2)CC1 -6.28%
COc1ccc(N(C(=O)COc2ccc(C)cc2)S(=O)(=O)c2ccc(C)cc2)cc1 3.97%
CC(C)(C)c1ccc(/C=C2\Oc3cc(O)ccc3C2=O)cc1 5.28%
O=C1/C(=C/c2cccc(F)c2)Oc2cc(O)ccc21 6.11%
O=C1/C(=C/c2ccc(Br)cc2)Oc2cc(O)ccc21 7.31%
COc1ccc(/C=C2\Oc3cc(OCC(N)=O)ccc3C2=O)cc1OC 10.9%
O=C(COC(=O)CNC(=O)c1ccc(Br)cc1)NCCC1=CCCCC1 11.9%
Cc1cccc2cc(CN(CC(C)C)S(=O)(=O)c3ccccc3)c(=O)[nH]c12 8.17%
O=c1c2ccccc2c(C=Nc2ccc(Cl)cn2)c(O)n1-c1cc(Cl)ccc1N1CCOCC1 12.5%
Brc1cc2[nH]cnc2c2ccccc12 8.14%
Oc1ccc2c(c1)c1ccccc1c1ncccc21 17.4%
CCN(CC(=O)Nc1c(F)cccc1F)C(=O)c1cccc(S(=O)(=O)N(C)c2ccccc2)c1 2.67%
COC(=O)C=CSC(=S)C1CCCC1=N (centres undefined) 6.77%
COc1ccccc1-c1cn(-c2ccccc2)c(=S)[nH]1 10.3%
N#CCCn1c(SCC(=O)c2c[nH]c3ccccc23)nc2ccccc21 15.1%
Cc1nn(-c2cc(C(F)(F)F)ccc2Cl)c2nc(C(Cl)(Cl)Cl)[nH]c(=O)c12 9.52%
COc1ccc(C2C3=C(CC(C)(C)CC3=O)Oc3ncn(Cc4ccccc4)c(=N)c32)cc1 (centres undefined) 2.61%
COc1cc(/C=C/C(=O)O)ccc1OCc1ccc([N+](=O)[O-])cc1 7.48%
COC(=O)C(=Cc1ccc(OCc2ccc([N+](=O)[O-])cc2)c(OC)c1)C(=O)OC 13.9%
C/C(N)=C(/C#N)C(=O)CSc1nnc(SCc2ccc(Cl)cc2)s1 2.43% and 2.31%
COc1cc(C(=O)NNC(=O)CNC(=O)C2CCCCC2)ccc1OC(C)C 0.59%
Cc1ccc(S(=O)(=O)N2[C@@H](c3ccc(F)cc3)C(C(=O)O)=C[C@H]2CC2CCCC2)cc1 11%
O=C(CN1C(=O)c2ccccc2C1=O)Nc1ccccc1 1.35%
COc1ccc(NC(=O)CCN2C(=O)c3cccc([N+](=O)[O-])c3C2=O)cc1 6.66%
CCOc1ccc(NC(=O)CCN2C(=O)c3cccc([N+](=O)[O-])c3C2=O)cc1 3.27%
CN(C)c1ccc(NC(=O)CN2CCc3ccccc3C2)cc1 14.3%
CN1CC(=O)N(CC(=O)NCc2ccc(F)cc2)c2ccccc2C1=O 1.75%
CN1CC(=O)N(CC(=O)Nc2ccc(F)cc2)c2ccccc2C1=O -12.2%
Cc1ccc(NC(=O)CN2C(=O)c3ccccc3C2=O)cc1 10.7%
CN(C)c1ccc(NC(=O)CN2C(=O)CC(c3ccccc3)=Nc3ccccc32)cc1 30.9%
COC(=O)Nc1nnc(-c2ccc(OC)cc2)s1 16%
COc1ccc(C(=O)NNC(=O)COc2ccc(Cl)cc2C)cc1S(=O)(=O)N1CCOCC1 6.89%
O=C(NCCN1CCOCC1)C(Sc1ccccc1)c1ccccc1 (centres undefined) 15.2%
NCCSc1c(-c2ccc(Cl)cc2)[nH]c2ccccc12 8.34%
O=C(COC(=O)c1c(F)cccc1Cl)NC(=O)Nc1ccc2c(c1)OCCO2 0.21%
CC(=O)NC12CC3CC(C1)CC(C(=O)N1CCN(S(=O)(=O)c4ccccc4[N+](=O)[O-])CC1)(C3)C2 9.33%
COCCNC(=O)c1cc(-c2ccccc2)nn1Cc1cc(C)no1 2.94%
O=c1oc2cc(O)ccc2c2ccccc12 17.2%
Cc1c(-c2ccccc2)c(=O)oc2cc(O)ccc12 7.91%
COc1ccc(F)cc1S(=O)(=O)NCC1CCCO1 (centres undefined) 1.18%
O=C(CSc1nc(-c2ccco2)cc(C(F)(F)F)n1)Nc1ccc2c(c1)OCO2 4.87%
Cc1nc(Nc2cccc(O)c2)c2c3c(sc2n1)CCC3 10.2%
Cc1ccc(CNc2nc(C)nc3sc4c(c23)CCC4)cc1 5.5%
O=C(c1cccc(S(=O)(=O)N2CCCCCC2)c1)N1CCN(c2ccccc2F)CC1 2.31%
COc1ccccc1OCC(=O)N1CCCC(Nc2ccc(F)c(F)c2)C1 (centres undefined) 7.15%
O=C1CCCN1CCC(=O)N1CCCC(Nc2ccc(F)cc2)C1 (centres undefined) 7.82%
COc1ccccc1OCC(=O)N1CCCC(Nc2ccc(C)c(C)c2)C1 (centres undefined) 14.2%
COc1ccc(NC2CCCN(C(=O)CSc3ccccn3)C2)cc1OC (centres undefined) 30.4%
CC(C)c1ccc(NC2CCCN(C(=O)CCCn3cncn3)C2)cc1 (centres undefined) 6.88%
O=C(CSc1ccccc1)N1CCCC(Nc2ccccc2)C1 (centres undefined) 8.49%
O=C1CCCN1CCC(=O)N1CCCC(Nc2ccc(F)c(F)c2)C1 (centres undefined) 7.57%
O=C(CCCn1cncn1)N1CCCC(Nc2ccc(F)cc2)C1 (centres undefined) 5.12%
C[C@@H]1CN([C@@H](C)CO)C(=O)c2cc(Br)cnc2O[C@@H]1CN(C)C(=O)Nc1ccc(F)cc1 9.67%
C[C@H](NC(N)=O)C(=O)OCC(=O)Nc1ccc(OC(F)F)cc1 5.01%
COc1ccc(C2C(C(=O)NCc3ccco3)CCC(=O)N2c2ccc(OC)cc2)cc1 (centres undefined) -1.81%
O=C(CN1CCCC1)Nc1cccc(Cl)c1 6.77%
CN(CCOc1ccc(Cl)cc1)C(=O)c1cccc(S(=O)(=O)N2CCN(c3ccc(F)cc3)CC2)c1 2.42%
COc1ccc(/C=N/n2c(SC)nnc2-c2ccccc2)c(OC)c1OC 10.5%
COc1cccc(/C=N/n2c(C3CCCCC3)n[nH]c2=S)c1O 17.5%
COc1ccc(/C=N/n2c(SC)nnc2-c2ccccc2)cc1C 12.1%
COc1ccc(/C=N/n2c(C)nnc2C)c(OC)c1OC 8.6%
COc1ccc(/C=N/n2c(-c3ccc(C)cc3)n[nH]c2=S)cc1OC 8.75%
COc1cccc(/C=N/n2c(-c3n[nH]c4c3CCC4)n[nH]c2=S)c1OC 10.4%
COc1ccc(/C=C/C(=O)OC2CCCCC2CN(C)C)cc1 (centres undefined) 1.25%
CCN1CNC(=S)N(c2cccc(C)c2C)C1 7.09%
O=C(O)C1(S(=O)(=O)c2ccc(Cl)cc2)CCC1 6.58%
Cc1cccc(N2N=C(C(=O)Nc3nc(C)cs3)CCC2=O)c1 10.5%
O=C(Nc1cccnc1)c1ccccc1F 6.52%
O=C1Nc2ccccc2C1=NN1CCCCCC1 -3.27%
O=C1Nc2ccccc2/C1=N\N1CCOCC1 3.01%
CCN(Cc1ccccc1)S(=O)(=O)c1ccc(S(=O)(=O)N2CCN(CCC#N)CC2)cc1 -2.32%
Cc1ccc(NC(=O)CN(C)C(=O)CCSc2ccc(F)cc2)cc1 5.93%
COc1cccc(CN(C)C(=O)c2ccc(C)c(S(=O)(=O)N3CCCCC3)c2)c1 3.14%
